Measured values: PubChem BioAssay (EPA / NIEHS)
Active and inactive are the calls of the source. How the source made its calls: active means hit-call score of the fitted dose curve at least 0.9, where 1 is the maximum; inactive means score below 0.9.

These molecules were tested on JUN Transcription Factor, JUN (gene 3725) (assay: LTEA_HepaRG_JUN: Life Technologies and Expression Analysis (LTEA) Assay for JUN Transcription Factor using HepaRG (AID 2283513)). Details: mRNA level, 48 h; actives raise or lower the signal.
In short: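 Differentiated HepaRG cells were exposed to chemicals for 48 h in serum-free induction medium, 8 concentrations from 100 uM in half-log steps, 0.5% DMSO vehicle, in duplicate. JUN mRNA was quantified by TaqMan qRT-PCR, normalized to ACTB, GAPDH, POLR2A.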

| SMILES | outcome |
| --- | --- |
| Nc1cc2c3c(c1)C(c1ccccc1)=N[C@@H](NC(=O)c1cccnc1)C(=O)N3CC2 | inactive |
| c1nc[nH]n1 | inactive |
| CCC(C)(C)c1ccc(O)cc1 | inactive |
| CCOP(=S)(OCC)SCSCC | inactive |
| CCNc1nc(Cl)nc(NC(C)(C)C)n1 | inactive |
| CCOC(=O)c1ccccc1C(=O)OCC | inactive |
| CCOP(=S)(Oc1ccc([N+](=O)[O-])cc1)c1ccccc1 (centres undefined) | inactive |
| Nc1ccc(Cl)cc1 | inactive |
| Cc1ccc(N)cc1N | inactive |
| CCOc1ccc(C(C)(C)COCc2cccc(Oc3ccccc3)c2)cc1 | inactive |
| ClC1=C(Cl)C2(Cl)C3C(Cl)C(Cl)CC3C1(Cl)C2(Cl)Cl (centres undefined) | inactive |
| CCCCN(CCCC)N=O | inactive |
| c1ccc(OP(Oc2ccccc2)Oc2ccccc2)cc1 | inactive |
| CCC1(c2ccccc2)C(=O)N=C(O)NC1=O (centres undefined) | inactive |
| Cc1cccc(N)c1 | inactive |
| CC(C)(C)OOC(C)(C)C | inactive |
| CCCCCCCc1ccc(O)cc1 | inactive |
| ClC(Cl)c1ccccc1 | inactive |
| CCCCN(CCCC)SN(C)C(=O)Oc1cccc2c1OC(C)(C)C2 | inactive |
| c1cc2c3c(cccc3c1)CC2 | inactive |
| CN(C)C(=O)Cl | inactive |

Each molecule was assayed on Lipase C (LIPC), LIPC (gene 3990) (assay: LTEA_HepaRG_LIPC: Life Technologies and Expression Analysis (LTEA) Assay for Lipase C (LIPC) using HepaRG (AID 2283514)). Details: mRNA level, 48 h; actives raise or lower the signal.
In short: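 Differentiated human HepaRG cells in serum-free induction medium were exposed in duplicate for 48 h to eight concentrations (top 100 uM, half-log steps, 0.5% DMSO). LIPC mRNA was quantified by TaqMan qRT-PCR, normalized to ACTB, GAPDH and POLR2A, with bidirectional fitting versus DMSO.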

| SMILES | outcome | AC50 |
| --- | --- | --- |
| Nc1cc2c3c(c1)C(c1ccccc1)=N[C@@H](NC(=O)c1cccnc1)C(=O)N3CC2 | inactive | – |
| c1nc[nH]n1 | inactive | – |
| CCC(C)(C)c1ccc(O)cc1 | inactive | – |
| CCOP(=S)(OCC)SCSCC | inactive | – |
| CCNc1nc(Cl)nc(NC(C)(C)C)n1 | inactive | – |
| CCOC(=O)c1ccccc1C(=O)OCC | inactive | – |
| CCOP(=S)(Oc1ccc([N+](=O)[O-])cc1)c1ccccc1 (centres undefined) | inactive | – |
| Nc1ccc(Cl)cc1 | inactive | – |
| Cc1ccc(N)cc1N | inactive | – |
| CCOc1ccc(C(C)(C)COCc2cccc(Oc3ccccc3)c2)cc1 | inactive | – |
| ClC1=C(Cl)C2(Cl)C3C(Cl)C(Cl)CC3C1(Cl)C2(Cl)Cl (centres undefined) | – | 43.7 µM (active) |
| CCCCN(CCCC)N=O | inactive | – |
| c1ccc(OP(Oc2ccccc2)Oc2ccccc2)cc1 | inactive | – |
| CCC1(c2ccccc2)C(=O)N=C(O)NC1=O (centres undefined) | inactive | – |
| Cc1cccc(N)c1 | inactive | – |
| CC(C)(C)OOC(C)(C)C | inactive | – |
| CCCCCCCc1ccc(O)cc1 | inactive | – |
| ClC(Cl)c1ccccc1 | inactive | – |
| CCCCN(CCCC)SN(C)C(=O)Oc1cccc2c1OC(C)(C)C2 | inactive | – |
| c1cc2c3c(cccc3c1)CC2 | inactive | – |
| CN(C)C(=O)Cl | inactive | – |

These molecules were tested on Lipoprotein lipase (LPL), LPL (gene 4023) (assay: LTEA_HepaRG_LPL: Life Technologies and Expression Analysis (LTEA) Assay for Lipoprotein lipase (LPL) using HepaRG (AID 2283515)). Details: mRNA level, 48 h; actives raise or lower the signal.
In short: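 Differentiated human HepaRG cells in serum-free induction medium were exposed in duplicate for 48 h to eight half-log concentrations (top 100 uM) in 0.5% DMSO. LPL mRNA was quantified by TaqMan qRT-PCR, normalized to ACTB, GAPDH and POLR2A.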

| SMILES | outcome |
| --- | --- |
| Nc1cc2c3c(c1)C(c1ccccc1)=N[C@@H](NC(=O)c1cccnc1)C(=O)N3CC2 | inactive |
| c1nc[nH]n1 | inactive |
| CCC(C)(C)c1ccc(O)cc1 | inactive |
| CCOP(=S)(OCC)SCSCC | inactive |
| CCNc1nc(Cl)nc(NC(C)(C)C)n1 | inactive |
| CCOC(=O)c1ccccc1C(=O)OCC | inactive |
| CCOP(=S)(Oc1ccc([N+](=O)[O-])cc1)c1ccccc1 (centres undefined) | inactive |
| Nc1ccc(Cl)cc1 | inactive |
| Cc1ccc(N)cc1N | inactive |
| CCOc1ccc(C(C)(C)COCc2cccc(Oc3ccccc3)c2)cc1 | inactive |
| ClC1=C(Cl)C2(Cl)C3C(Cl)C(Cl)CC3C1(Cl)C2(Cl)Cl (centres undefined) | inactive |
| CCCCN(CCCC)N=O | inactive |
| c1ccc(OP(Oc2ccccc2)Oc2ccccc2)cc1 | inactive |
| CCC1(c2ccccc2)C(=O)N=C(O)NC1=O (centres undefined) | inactive |
| Cc1cccc(N)c1 | inactive |
| CC(C)(C)OOC(C)(C)C | inactive |
| CCCCCCCc1ccc(O)cc1 | inactive |
| ClC(Cl)c1ccccc1 | inactive |
| CCCCN(CCCC)SN(C)C(=O)Oc1cccc2c1OC(C)(C)C2 | inactive |
| c1cc2c3c(cccc3c1)CC2 | inactive |
| CN(C)C(=O)Cl | inactive |

What follows are molecules tested on MicroRNA 122 (MIR122), gene 406906 (assay: LTEA_HepaRG_MIR122: Life Technologies and Expression Analysis (LTEA) Assay for MicroRNA 122 (MIR122) using HepaRG (AID 2283516; further: the transcript read is the microRNA miR-122)). Details: mRNA level, 48 h; actives raise or lower the signal.
In short: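 Differentiated human HepaRG cells were exposed 48 h in serum-free induction medium to eight half-log concentrations (top 100 uM, 0.5% DMSO). Transcript level was measured by TaqMan qRT-PCR, normalized to ACTB, GAPDH and POLR2A, and fitted bidirectionally versus DMSO.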

| SMILES | outcome |
| --- | --- |
| Nc1cc2c3c(c1)C(c1ccccc1)=N[C@@H](NC(=O)c1cccnc1)C(=O)N3CC2 | inactive |
| c1nc[nH]n1 | inactive |
| CCC(C)(C)c1ccc(O)cc1 | inactive |
| CCOP(=S)(OCC)SCSCC | inactive |
| CCNc1nc(Cl)nc(NC(C)(C)C)n1 | inactive |
| CCOC(=O)c1ccccc1C(=O)OCC | inactive |
| CCOP(=S)(Oc1ccc([N+](=O)[O-])cc1)c1ccccc1 (centres undefined) | inactive |
| Nc1ccc(Cl)cc1 | inactive |
| Cc1ccc(N)cc1N | inactive |
| CCOc1ccc(C(C)(C)COCc2cccc(Oc3ccccc3)c2)cc1 | inactive |
| ClC1=C(Cl)C2(Cl)C3C(Cl)C(Cl)CC3C1(Cl)C2(Cl)Cl (centres undefined) | inactive |
| CCCCN(CCCC)N=O | inactive |
| c1ccc(OP(Oc2ccccc2)Oc2ccccc2)cc1 | inactive |
| CCC1(c2ccccc2)C(=O)N=C(O)NC1=O (centres undefined) | inactive |
| Cc1cccc(N)c1 | inactive |
| CC(C)(C)OOC(C)(C)C | inactive |
| CCCCCCCc1ccc(O)cc1 | inactive |
| ClC(Cl)c1ccccc1 | inactive |
| CCCCN(CCCC)SN(C)C(=O)Oc1cccc2c1OC(C)(C)C2 | inactive |
| c1cc2c3c(cccc3c1)CC2 | inactive |
| CN(C)C(=O)Cl | inactive |
